Assay results from article PMC4552634, “A New Set of Chemical Starting Points with Plasmodium falciparum Transmission-Blocking Potential for Antimalarial Drug Discovery” (PLoS ONE, 2015).
In all, about 13,000 compounds went through this assay and about 3,200 (25%) showed an effect of 50% or more. The list shows a part of the results.

system: P. falciparum stage V gametocytes; set-up: BacTiter-Glo ATP luminescence viability of purified stage V gametocytes in 384-well plates, per cent inhibition versus DMSO; details: 48 h, 5 µM; inhibitor

SMILES	% Inhibition [%]
O=C(/C=C/c1ccc(Cl)c(Cl)c1)N1CCC(CN2C3CCC2CC(c2c[nH]c4ccccc24)C3)CC1 (centres unmarked) [TCMDC-139814]	116.4
Nc1nc(N)c2c(ccc3nccc32)[nH]1 [TCMDC-124301]	-21.41
COc1cc(-c2nc(-c3ccccc3)c(-c3ccc([N+](=O)[O-])cc3)[nH]2)cc(OC)c1O [TCMDC-125529]	-60.07
Cc1ccc(Nc2nc(C)cc(NC3CCN(C)CC3)n2)cc1 [TCMDC-133997]	39.13
O=C(C=Cc1ccc(Cl)c(Cl)c1)NCCCCCN1CCCC(CCCNS(=O)(=O)c2cccc3cccnc23)C1 (centres unmarked) [TCMDC-139594]	96.79
CCCc1cc(OC)c(C[C@H]2c3cc(O)c(Cl)cc3CCN2C)cc1OC [TCMDC-137779]	20.32
CC(C)CN(C)c1ncnc2c1nc(-c1cncc(C#N)c1)n2CCNCc1ccccc1 [TCMDC-136555]	12.57
CN(C)c1ccc(C2(c3ccccc3)N=C(N)N(CCCc3ccccc3)C2=O)cc1 (centres unmarked) [TCMDC-136715]	-12.92
Clc1ccc2c(Cl)c(CNCCCNc3nc4ccccc4[nH]3)[nH]c2c1 [TCMDC-139967]	-22.32
Cc1[nH]c2ccccc2c1C1CCN(CCCCNC(=O)c2ccc(-c3ccc(C#N)cc3)cc2)CC1 [TCMDC-138808]	60.39
CS(=O)(=O)Nc1ccc(-c2ccc3ccnc(N)c3c2)cc1 [TCMDC-136788]	43.95
CCCCN1CCN(c2cc(NS(=O)(=O)c3cccc(C(=O)Nc4ccc(C(F)(F)F)cc4)c3)ccc2OC)CC1 [TCMDC-141779]	-16.75
COc1cccc(NC(=O)Nc2ccc(C)c(-c3ccc(C(=O)Nc4ccncc4)cc3)c2)c1 [TCMDC-133704]	-18.6
COc1cccc(NC(=O)NCCNc2ccnc(Nc3ccc(F)cc3)n2)c1 [TCMDC-133639]	-6.43
O=C(NCCCN1CCCCC1)c1cccc(Nc2nccc(Nc3ccc(Oc4ccccc4)cc3)n2)c1 [TCMDC-138605]	-29.44
O=C(c1ccc(-c2ccc(-c3nc4cc(C(F)(F)F)ccc4[nH]3)s2)cc1)N1CCCCC1CN1CCC(O)C1 (stereo not drawn) [TCMDC-132342]	-28.43
CC[C@H]1CN2CC[C@H]1C[C@H]2[C@H](O)c1cc(-c2cccc(F)c2)nc2ccc(OC)cc12 [TCMDC-141194]	63.72
NCC1CCCN1Cc1cccc(-c2ccc(-c3nc4ccc(C(F)(F)F)cc4[nH]3)cc2)c1 (centres unmarked) [TCMDC-132996]	21.42
Cc1ccccc1C1CCN(C2CCC(NC(=O)c3cc(-c4ccc(Cl)cc4)cs3)CC2)CC1 (stereo not drawn) [TCMDC-133529]	65.99
c1cc(Nc2nc(-c3ccc(-c4csc(Nc5ccncc5)n4)cc3)cs2)ccn1 [TCMDC-139725]	127.3
Oc1ccc(Cl)cc1CN1CCC(CCOC(c2ccccc2)c2ccccc2)CC1 [TCMDC-136036]	7.087
O=C(N1CCN(c2ccnc3cc4c(cc23)N(Cc2ccccc2)CC4)CC1)C(F)(F)F [TCMDC-140138]	5.48
CCCC(N)C(=O)NC1CCN(c2c(F)c(N)c3c(=O)c(C(=O)O)cn4c3c2Oc2ccccc2-4)C1 (centres unmarked) [TCMDC-125701]	40.26
